Drawing on PubChem BioAssay AID1259336 (Sattelle Laboratory, UCL Respiratory, Division of Medicine, …, 2017), this text covers log2 fold change growth for 38 molecules.

Values without a mark were called inactive. Cut-off read from the data, not from the text of the source: active = log2 fold change growth below about -1.8; inactive = the rest.

The nature of the assay: anthelmintic activity against nematode growth – whole organism, log2 fold change (AID 1259336).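 Note: growth scored by imaging after five days at 20 °C.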 Conditions: C. elegans growth, anthelmintic screen; stronger effect = lower value.
As to `CC(C)(C)C1CCC(CC2=C(O)c3ccccc3C(=O)C2=O)CC1` (stereo not drawn), the log2 fold change growth was -0.0767. The same measure for `N=C(N)c1ccc(OCCCCCOc2ccc(C(=N)N)cc2)cc1`: 0.291. To `CCN(CC)S(=O)(=O)c1ccc(Cl)c(C(=O)Nc2ccc3nc(C)sc3c2)c1` belongs -1.22; to `CNCC[C@H](Oc1ccc(C(F)(F)F)cc1)c1ccccc1`, 0.102; to `Clc1ccc(CN2CCN(C3=NCCN3)CC2)cc1Cl`, 0.0846. The same measure for `C[C@@H]1[C@H](O)[C@@H](C)C=CC=CC=CC=CC=CC=CC=C[C@H](O[C@@H]2O[C@H](C)[C@@H](O)[C@H](N)[C@@H]2O)C[C@@H]2O[C@](O)(C[C@@H](O)C[C@@H](O)[C@H](O)CC[C@H](O)C[C@@H](O)CC(=O)O[C@H]1C)C[C@H](O)[C@H]2C(=O)O`: 0.0153. In the case of `CS(=O)(=O)c1ccccc1C(=O)N(Cc1ccccc1)c1ccccc1`, the log2 fold change growth is -0.293. To `Cc1cc(C)n2nc(C(=O)Nc3cc(C(F)(F)F)ccc3N3CCOCC3)nc2n1` belongs 0.174; to `COc1cccc2c(C)nc(N=C(N)N)nc12`, 0.0276.

Take `COc1cccc(-c2nc3c(N4CCCC4)cccc3n2C[C@H]2CCCN2)n1`: the log2 fold change growth is 0.434. `COc1cccc(OCC(=O)c2ccc(Br)cc2)c1`: the log2 fold change growth was -0.945. With `COc1ccc(N(CCc2cccc(C)n2)C(=O)C2CCCCC2)cc1`, the log2 fold change growth is -0.0192. To `O=C(C1CCCCC1)N1CC(=O)N2CCc3ccccc3[C@@H]2C1` belongs 0.303; to `CS(=O)(=O)c1ccc(C(=O)N(C[C@H]2CCCO2)c2nc3ccccc3s2)cc1[N+](=O)[O-]`, 0.211; to `Cc1nc(-c2ccccn2)nc(NCCc2ccc(S(C)(=O)=O)cc2)c1Cl`, -0.702. The same measure for `C[C@H]1COc2c(N3CCN(C)CC3)c(F)cc3c(=O)c(C(=O)O)cn1c23`: 0.473; for `CN1CCN(c2nccc3[nH]c(-c4ccc(F)c(F)c4)nc23)CC1`: -0.373; for `COc1cccc(-n2nnnc2S(C)(=O)=O)c1`: 0.157. The same measure for `Brc1cncc(-c2cc(NCCCn3ccnc3)nc(-c3ccccc3)n2)c1`: -1.17. Take `CCOc1ccccc1N[C@@H](C)C(=O)Nc1cc(C(F)(F)F)ccc1N1CCOCC1`: the log2 fold change growth was -1.5.

On to `O=C(N[C@H](Cc1ccccc1)C(=O)Nc1ccccc1N1CCOCC1)c1cccs1`, for which the log2 fold change growth was 0.306. To `Nc1ccc2ncnc(Nc3ccc(OCc4cccc(F)c4)c(Cl)c3)c2c1` belongs -0.0667; to `COc1ccc(-c2cnc3ccc(NCc4ccc(S(N)(=O)=O)cc4)nn23)cn1`, 0.21; to `Cc1nnc(NCc2cccc(Cl)c2)c2ccccc12`, 0.138.

On to `CCN(CC)CCCCCCNc1cc(OC)cc2c(C)ccnc12`, for which the log2 fold change growth was -0.053. To `COc1cncc(-c2cncc(N3CCN(c4ccncc4)CC3)n2)c1` belongs -0.191; to `CC[C@H](NC(=O)c1ccccc1NC(=O)c1ccc(C)cc1)C(=O)OC`, 0.0874. To `O=C(CCC1CCCCC1)Nc1cccc(-c2nnc(-c3ccco3)o2)c1` belongs 0.147; to `O=C(Nc1ccnc(-c2cccnc2)n1)c1cc(C(F)(F)F)cc(C(F)(F)F)c1`, 0.327; to `COC[C@H](C)NC(=O)CSc1ncnc2sc(-c3ccccc3)cc12`, -0.053. To `Clc1ccc(CCNc2cc(-c3ccccc3)nc3ncnn23)cc1` belongs -0.81.

On to `c1csc(-c2cnc3sc(NCC4CCOCC4)nn23)c1`, for which the log2 fold change growth is -0.257. To `Nc1nccc2ccc(Oc3ccncc3)cc12` belongs 0.145; to `CN1CCN(CCCOc2ncc(Nc3ncc(-c4ccc(C(F)(F)F)c(F)c4)nc3C(N)=O)cn2)CC1`, -0.568; to `c1ccc(-c2[nH]c3ccccc3c2[C@@H](c2ccccn2)N2CCCC2)cc1`, -0.0251. As to `Cc1ccc2c(c1C)NC(=O)[C@]21NN=C(c2ccccc2)S1`, the log2 fold change growth was -0.355. The same measure for `CC(C)c1ncc(-c2ccncc2)c(C2CCC(CNC(=O)c3cccnc3)CC2)n1` (stereo not drawn): -0.0296. As to `Cc1ccc2nc(Cl)c(CNCc3cccs3)cc2c1`, the log2 fold change growth is -0.121.
